Screening results as filed in PubChem.
AMA1-RON2 inh – inhibitors of Plasmodium falciparum AMA1-RON2 interaction. AlphaScreen AMA1-biotinylated RON2 peptide binding. Potency, µM (series often up to 58.2 µM), without a hit: top-dose activity change, negative = inhibition, most hits filed as inhibitors. 360,000 tested, 0.2% active;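 note: 0% = vehicle wells and -100% = peptide control; nearly all actives have a fitted effect of over 45% in size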
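AMA1 (3D7) with his tag at 25 nM final met compounds first, then biotinylated RON2 peptide at 25 nM; detection used donor plus acceptor beads, 10 µg/mL apiece, read by AlphaScreen after 30 min at room temperature.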
AmpC inh detg – blocks E. coli AmpC beta-lactamase in detergent assay. 370,000 tested, 0.041% active. P00811. Potency, µM (titrated, usually from 114 µM), for the others: at the top dose activity change, negative = inhibition, actives largely listed as inhibitors. AmpC hydrolysis of nitrocefin, absorbance 480 nm, 0.01% Triton;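 note: 0% = no-compound wells and -100% = no-enzyme wells; nearly all actives have a fitted effect of over 25% in size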
Target sequence (P00811 whole entry, looked up): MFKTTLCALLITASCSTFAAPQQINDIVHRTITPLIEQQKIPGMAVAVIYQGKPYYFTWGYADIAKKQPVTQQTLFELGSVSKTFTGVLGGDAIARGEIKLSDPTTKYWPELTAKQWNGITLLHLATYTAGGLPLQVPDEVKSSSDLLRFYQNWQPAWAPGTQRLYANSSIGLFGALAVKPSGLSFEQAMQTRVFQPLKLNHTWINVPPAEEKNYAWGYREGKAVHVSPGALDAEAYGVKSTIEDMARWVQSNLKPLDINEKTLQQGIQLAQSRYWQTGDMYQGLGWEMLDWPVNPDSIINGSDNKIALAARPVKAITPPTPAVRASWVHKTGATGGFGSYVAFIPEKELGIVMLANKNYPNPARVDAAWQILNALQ
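AmpC (5.3 nM in the dispensed reagent) in 20 mM phosphate pH 7.0 with 0.01% (detergent screen) or 0.0001% Triton X-100 was preincubated with compounds for 15 min at room temperature. Nitrocefin was then added from an 800 uM solution, and hydrolysis was followed at 480 nm.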
RE007 growth inh – less growth of the S. pombe RE007 Vpr strain. Potency, µM (titrated, usually from 92.2 µM), for inactives: at the highest dose activity change, negative = less growth, hits mostly inhibitors. S. pombe RE007 Vpr strain, BacTiter-Glo ATP luminescence, 24 h. 360,000 tested, 0.21% active; active = well fitted falling curve with a large enough effect; inconclusive = small, poorly fitted or top-dose-only effect; inactive = no such curve, though single readings can be large or run the other way; note: nearly all actives have a fitted effect of over 50% in size
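Fission yeast RE007 carrying one integrated HIV-1 vpr copy, seeded at OD 0.01 in PMG+AL medium with 23 nL pinned compound. Grown 24 h at 30 degrees; viability read by BacTiter-Glo luminescence after 5 min.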
AmpC no deterg – inhibitors of E. coli AmpC beta-lactamase without detergent; P00811; AmpC nitrocefin hydrolysis, absorbance 480 nm, 0.0001% Triton; Potency, µM (series often up to 57.1 µM), without a hit: at the highest dose activity change, negative = inhibition, actives largely listed as inhibitors; 330,000 tested, 0.52% active;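 note: plate controls were no compound for no effect and no enzyme for full effect; nearly all actives have a fitted effect of over 20% in size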
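20 mM phosphate pH 7.0 + 0.01% (detergent screen) or 0.0001% Triton X-100; 5.3 nM AmpC reagent; cpd preinc 15 min RT; nitrocefin (800 uM stock) to start; A480 q20 s × 4 min; Activity was normalised to no-enzyme and no-compound control wells.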
Active calls of the source: *; ? = inconclusive; . = not tested or not shown; [ ] = another dose, or the depositor's remark. Shown are actives, neighbours in structure and some others; about 0.79% of the full set was active somewhere. Unless noted, calls come from the whole dose curve; as a rule, active = well fitted curve in the direction sought with a large enough effect; inconclusive = small, poorly fitted or top-dose-only effect, or another doubt; inactive = no such curve, though single readings can be large; an effect the other way counts as inactive or inconclusive. Unless noted, % is set by controls: 0 for no effect and ±100 for the full control effect; potency is the fitted concentration of half-maximal effect.

SMILES | AMA1-RON2 inh | AmpC inh detg | RE007 growth inh | AmpC no deterg
CCOC(=O)c1cccc(NC(=O)c2cc(S(=O)(=O)N3CCCCCC3)cn2C)c1 | . | 4% | . | .
Cc1cc2[nH]c(=O)c(=O)[nH]c2cc1S(=O)(=O)N1CCN(c2cccc(C(F)(F)F)c2)CC1 | 5% | -9% | 0% | 3.2µM*
NC(=S)N/N=C/c1c[nH]c2ccc(OCc3ccccc3)cc12 | 65% | 4% | -14% | -43%
Cc1cccc(-c2nnc(SCC(=O)NC3CCCCC3)o2)c1 | . | 2% | . | .
CCOC(=O)C1CCN(C(c2cccc(F)c2)c2c(O)cc(C)n(CCOC)c2=O)CC1 (configuration not stated) | . | 23% | . | .
COc1ccc(CNC(=O)C(=O)Nc2ccc(OC)cc2OC)cc1 | . | 0% | . | .
CCc1ccc(NC(=O)N(CCN2CCOCC2)Cc2ccc3c(c2)CCCN3CC)cc1 | ? | 1% | -22% | 182%
CCNc1c(NC(=O)c2cc(OCC)c(OCC)c(OCC)c2)c(=O)oc2ccccc12 | . | 17% | . | .
Cc1ccc(NC(=O)c2cccc(N3CCCS3(=O)=O)c2)cc1 | . | -2% | . | .
S=c1[nH]nc(-c2cccs2)n1/N=C/c1cn(-c2ccccc2)nc1-c1ccccc1 | 58% | -6% | -6% | 4µM*
COc1ccc2cc(CCNC(=O)c3ccc4c(c3)OCO4)c(=O)[nH]c2c1 | -2% | ? | -3% | 2.8µM*
Cc1cccc(S(=O)(=O)NC(=O)C2(C)CCN2C(=O)Cc2cc(F)ccc2F)c1 (configuration not stated) | 40µM* | . | 19% | .
O=C(NCc1ccc2[nH]c3c(c2c1)CCCC3)c1ccc(S(=O)(=O)N2CCOCC2)cc1 | -9% | -16% | 12% | 1%
O=C1CCCCCN1C(=O)c1ccccc1 | -9% | . | 1% | .
O=C(/C=C/c1ccccc1)c1ccccn1 | 7% | -4% | 35µM* | -30%
Oc1c(N=Nc2ccccn2)ccc2ccccc12 | ? | -9% | 18µM* | -15%
O=C(Cn1ccc2cc(S(=O)(=O)N3CCCCCC3)ccc21)NCc1ccccc1Cl | . | -3% | . | .
CCOc1ccc(-c2cn3c(n2)sc2cc(C(=O)NCCCN4CCCCC4)ccc23)cc1 | . | -2% | . | .
COc1cccc(C(=O)Oc2ccc(/C=N/Nc3ccc(C(=O)O)cc3)cc2OC)c1 | -26% | -13% | -20% | -39%
CCCn1nc(NC(=O)C2CCCO2)c2cc3cc(C)ccc3nc21 (configuration not stated) | 1.1µM* | 5% | 0% | 44%
O=C(NCCc1csc(-c2cccnc2)n1)c1ccccc1 | -3% | ? | -1% | 1.4µM*
CCOc1ccc(-c2csc(/C(C#N)=C/c3ccc(Br)cc3)n2)cc1 | . | -9% | . | .
CCN(CC)CCCN(Cc1cc2cc3c(cc2[nH]c1=O)OCO3)C(=O)Nc1ccccc1OC | -10% | -1% | -19% | 0.4µM*
O=C(CCS(=O)(=O)c1ccccc1)N(Cc1cccnc1)c1nc2c(Cl)cccc2s1 | . | 0% | . | .
O=C(CSc1nnc(SCc2cccc3ccccc23)s1)N/N=C/C=C/c1ccccc1[N+](=O)[O-] | 14%[2.32 µM] | -2% | 19% | 14µM*
SMILES | AMA1-RON2 inh | AmpC inh detg | RE007 growth inh | AmpC no deterg
Cc1cc(C(=O)CSc2nn(-c3ccccc3)c(=S)s2)c(C)n1Cc1ccco1 | 1% | 0% | 5% | 28µM*
CCc1ccccc1OCC(=O)Nc1ccc(S(N)(=O)=O)cc1 | 5% | 2% | -19% | -27%
COC(=O)c1cc(NC(=O)C2COc3ccccc3O2)cc(C(=O)OC)c1 (configuration not stated) | 10% | 3% | -7% | 0.22µM*
COc1ccc(-c2csc3ncnc(N4CCN(S(=O)(=O)c5ccc(C(C)=O)cc5)CC4)c23)cc1 | -5% | ? | 10% | 32µM*
CC(C)N(Cc1ccccc1)S(=O)(=O)c1ccc(-c2cc(C(F)(F)F)on2)s1 | . | 3% | . | .
Clc1ccc(/C=C/c2nc3ccccc3[nH]2)c(Cl)c1 | -5% | -4% | 25µM* | 11µM*
Cc1cc(C(=O)CSc2nnc(-c3ccco3)o2)c(C)n1Cc1ccco1 | -18% | ? | -23% | -6%
CCOC(=O)C1CCN(C2CC(=O)N(c3ccc(OCC)cc3)C2=O)CC1 (configuration not stated) | -12% | -6% | 18µM* | 13%
COc1ccc(N2CCN(c3oc(COc4ccccc4)nc3C#N)CC2)cc1 | ? | 0% | -2% | 27%
COc1ccc(NS(=O)(=O)c2ccc(-c3n[nH]c(=S)n3Cc3ccccc3)cc2)cc1 | 93% | 3% | -7% | 7.9µM*
Cc1ccc(-c2nc3cnccn3c2Nc2ccc3c(c2)OCO3)o1 | -18% | ? | 2% | 2.8µM*
COc1cc(C(=O)N(CCCN(C)C)c2nc3c(OC)cccc3s2)cc(OC)c1OC | . | -2% | . | .
COc1cc(/C=N/NC(=O)C(Cc2c[nH]c3ccccc23)NC(=O)OCc2ccccc2)cc([N+](=O)[O-])c1O (configuration not stated) | 1% | -6% | 2% | 10µM*
CCOC(=O)N1CCc2[nH]c3ccc(C)cc3c2C1 | 40µM* | 4% | -23% | 24%
Cc1ccc(S(=O)(=O)NC(CC(=O)NC2CCCC2)c2ccco2)cc1 (configuration not stated) | 12% | -4% | 11% | 0.4µM*
COc1ccc(-n2nc([N+](=O)[O-])c(=NCCc3ccc(C)cc3)n2O)cc1 | ? | -6% | -3% | -7%
Oc1[nH]c2ccccc2c1N=Nc1ccccn1 | 15% | . | 3% | .
CC1=NN(c2ccccc2)C(=O)/C1=C/C=C/c1ccc(N(C)C)cc1 | 1.4µM* | ? | -6% | -20%[11.4 µM]
O=C(CCCn1c(=O)c2ccccc2n(CC(=O)Nc2ccc(F)cc2F)c1=O)NCc1ccccc1Cl | . | -7% | . | .
Cc1cc(C)nc(N/N=C/c2ccccc2OCc2ccc(Br)cc2)n1 | 12% | -12% | 0% | 18µM*
COc1ccc(O)c(C(=O)c2coc(=N)c(C(=O)Nc3ccc(SC(F)F)cc3)c2)c1 | -23% | 5% | -10% | 14µM*
COc1ccc(C2=CC(=O)C[C@H](c3ccc(OC)cc3)C2)cc1 | 1% | 6% | -4% | -9%
COc1cc2c(cc1OC)CN(Cc1cc(=O)oc3cc(C)c(Cl)cc13)CC2 | -4% | -11% | -6% | 10µM*
[O-][n+]1c2c(c3c4non(O)c4ccc31)CCCC2 | -1% | -5% | -26% | 10µM*
Cn1c(=O)c(Nc2ccc(O)cc2)c2c3c(cccc31)C(=O)c1ccccc1-2 | 25µM* | 0% | -15% | -59%
CCOC(=O)c1ccc(NC(=O)CC2OCCN(CC)C2=O)cc1 (configuration not stated) | -4% | 0% | 4.5µM* | -24%
CC(=O)N1CCc2[nH]c3ccc(C)cc3c2C1 | 4% | ? | 12% | -6%
CC(C)c1cc(C(=O)NNC(=S)NC2CCCCC2)cs1 | 96% | 6% | 14% | 14µM*
